FLuc counter – firefly luciferase modulation, counter-screen for miR-21 project; P08659; purified FLuc, Km substrates, luminescence inhibition; Potency, µM (series often up to 57.5 µM), actives largely listed as inhibitors; actives 6.9% (n = 360,000); AID 588342; further: nearly all actives have a fitted effect of over 55% in size
Target sequence (P08659 whole entry, looked up): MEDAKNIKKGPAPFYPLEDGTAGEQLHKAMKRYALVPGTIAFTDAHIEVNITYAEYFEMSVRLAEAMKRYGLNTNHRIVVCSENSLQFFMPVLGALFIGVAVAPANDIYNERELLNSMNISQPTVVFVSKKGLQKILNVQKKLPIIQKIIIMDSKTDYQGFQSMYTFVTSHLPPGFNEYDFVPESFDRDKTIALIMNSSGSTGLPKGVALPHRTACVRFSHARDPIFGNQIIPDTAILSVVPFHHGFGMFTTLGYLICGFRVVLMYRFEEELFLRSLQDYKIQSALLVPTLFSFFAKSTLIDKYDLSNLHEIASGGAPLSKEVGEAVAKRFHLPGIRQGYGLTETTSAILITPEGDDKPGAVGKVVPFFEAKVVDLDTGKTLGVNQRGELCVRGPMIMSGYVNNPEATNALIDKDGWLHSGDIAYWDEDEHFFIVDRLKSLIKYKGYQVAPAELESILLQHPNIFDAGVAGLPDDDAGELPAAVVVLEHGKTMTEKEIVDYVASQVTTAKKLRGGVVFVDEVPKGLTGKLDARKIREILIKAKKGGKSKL
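Purified P. pyralis luciferase, 10 nM final, with Km-level 10 uM D-luciferin and 10 uM ATP in 50 mM Tris acetate pH 7.5, 10 mM Mg acetate, 0.01% Tween-20, 0.05% BSA; 6-point qHTS titration about 60 µM downward; luminescence read.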
NPC1 prom act – NPC1 promoter activation. Huh7 NPC1 promoter luciferase reporter, 24 h. Potency, µM (top dose mostly 9.22 µM), usual class: activators. actives 2.4% (n = 320,000). AID 485313; further: nearly all actives have a fitted effect of over 60% in size
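Quantitative HTS used a cell-based reporter: Huh7 cells stably bearing the NPC1 promoter upstream of luciferase were treated with compounds for 24 h, and promoter activation was read as luminescence.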
Rab9 promoter act – Rab9 promoter activation. Potency, µM (highest dose often 9.22 µM), hits mostly activators. Huh7 Rab9 promoter-luciferase reporter, luminescence, 24 h. actives 2.8% (n = 320,000); further: nearly all actives have a fitted effect of over 60% in size
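Huh7 cells stably carrying a Rab9 promoter-luciferase reporter, 1500 cells per well in OP-MEM I with 10% FBS, treated with compound 24 hours at 37C. Luciferase activity read by luminescence after 10 minutes with Amplite reagent.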
ELG1 genotoxic – inducers of genotoxicity in HEK293T ELG1-luciferase cells. HEK293T ELG1-luciferase reporter, luminescence, 16 h. Potency, µM (series often up to 46 µM), actives largely listed as activators. actives 1.3% (n = 330,000); further: nearly all actives have a fitted effect of over 60% in size
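Quantitative HTS format in 1536-well plates. HEK293T ELG1-luciferase reporter cells receive test compound and are incubated 16 hr at 37 °C, 5% CO2; ONE-Glo added, 30 min room temperature, then luminescence read.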
ELG1 repair inh – inhibitors of ELG1-dependent DNA repair in HEK293T cells. AID 504467. HEK293T ELG1-luciferase reporter, luminescence, 16 h; DNA damage induced by 5-fluorouridine. actives 2.3% (n = 330,000). Potency, µM (top dose mostly 46.1 µM), usual class: inhibitors; further: nearly all actives have a fitted effect of over 55% in size
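DMSO vehicle served as the neutral condition. Each well held 2,000 cells given 5-fluorouridine plus compound; after 16 hr at 37 °C/5% CO2, ONE-Glo was added and luciferase measured 30 min later.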
SMN2 splice up – increases expression of the SMN2 splice variant; actives 2.8% (n = 210,000); Potency, µM (highest dose often 46.1 µM), actives largely listed as activators; AID 1458; HEK293 SMN2-luciferase splicing reporter, luminescence, 30-36 h; further: nearly all actives have a fitted effect of over 55% in size
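HEK293 cells carry an SMN2 minigene-luciferase reporter in which exon 7 inclusion puts luciferase in frame. Cells were seeded at 2000 cells/well, attached for 10-12 hours, then exposed to compounds for 30-36 hours at 37C before ONE-Glo luminescence.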
A number is an active result; 0 = inactive; ? = inconclusive; - = not tested or not shown. An excerpt weighted towards active compounds, which were near 9.2% of everything screened. The call rests on the fitted dose curve; in most records, active means well fitted curve in the direction sought with a large enough effect; inconclusive means small, poorly fitted or top-dose-only effect, or another doubt; inactive means no such curve, though single readings can be large; an effect the other way counts as inactive or inconclusive.

SMILES	FLuc counter	NPC1 prom act	Rab9 promoter act	ELG1 genotoxic	ELG1 repair inh	SMN2 splice up
CCC(C)N1C(=O)S/C(=C/c2ccc(N3CCOCC3)cc2C)C1=O (centres undefined)	7.6µM	?	?	0	?	0
COc1ccc(OC)c(C2C=C(C34CC5CC(CC(C5)C3)C4)NC(=S)N2)c1 (centres undefined)	0	0	0	0	?	0
Oc1ccc(-c2c(C3=CCCCC3)sc3ccccc23)cc1	0	0	0	0	0	-
CC(C)C(=O)Nc1ccc(NC(=O)c2cccc(F)c2)cn1	?	0	2.8µM	?	?	0
CCOC(=O)c1csc(NC(=O)C(C)(C)C)n1	0	0	0	0	?	0
COc1ccc(NC(=S)NCc2cccnc2)cc1	0	0	0	0	0	-
CCOC(=O)c1ccc2nc(NC(C)=O)sc2c1	?	?	2.24µM	?	?	12.6µM
C=C(C)CNC(=O)CCc1nnc(C2(c3ccc(Cl)cc3)CCC2)o1	?	0	?	0	?	-
CCOc1ccc(-c2cc(C(=O)NCc3ccc(C)cc3)c3ccccc3n2)cc1	0	-	-	-	-	-
COc1ccc(CNC(=O)c2cc3sccc3n2C)cc1	0	-	-	-	-	0
CC(C)c1ccc(NC(=O)c2cc3sc(Cl)cc3n2C)cc1	3.4µM	-	-	-	-	0
Cc1cccc(N2CCN(C(=O)C3CCN(S(=O)(=O)c4cccc5cccnc45)CC3)CC2C)c1 (centres undefined)	0	0	0	0	18µM	0
N/C(=N\OC(=O)c1ccc(Cl)c([N+](=O)[O-])c1)c1ccccn1	?	0	0	0	?	-
NC(=O)C1CCCN(Cc2c(C(=O)N3CCc4ccccc4C3)nc3ccc(Cl)cn23)C1 (centres undefined)	0	0	0	0	0	-
Cc1cc(Cn2nnnc2-c2ccncc2)cc(C)c1O	0	0	0	0	0	-
Cc1ccc(-c2csc(NC(=O)c3ccc(-c4ccccc4)cc3)n2)o1	4.3µM	0	0	18µM	0	0
Oc1ccccc1-c1csc(-c2ccccc2)n1	5.36µM	0	?	0	?	?
Cc1nn(-c2ccccc2)c(Cl)c1/C=N/NC(=O)c1ccc(CNc2ccccc2)o1	2.13µM	0	0	0	?	?
Nc1cccc(C(=O)Nc2ccc3nc(-c4cccnc4)[nH]c3c2)c1	?	0	0	0	0	0
CC(OC(=O)c1ccc([N+](=O)[O-])s1)C(=O)Nc1ncc(Cl)cc1Cl (centres undefined)	0	0	0	0	0	0
O=C(CSc1nnc(-c2ccccc2)c(-c2ccccc2)n1)NCc1ccco1	0	0	0	0	23µM	0
CN(c1ccccc1)S(=O)(=O)c1cccc(NC(=O)COC(=O)C2CCCCC2)c1	0	0	0	0	0	-
Cc1ccc2oc(-c3ccc(C)c(NC(=S)NC(=O)c4cccs4)c3)nc2c1	6.01µM	0	0	8.2µM	?	?
CN(C)c1ccc(-c2ccc3ncnc(NCc4ccccc4)c3c2)cc1	-	-	-	-	-	0
COc1ccc2nc(N3CCCC3)c(C#N)cc2c1	11µM	0	0	?	?	0
SMILES	FLuc counter	NPC1 prom act	Rab9 promoter act	ELG1 genotoxic	ELG1 repair inh	SMN2 splice up
COc1ccc(/C=C(\C#N)C(=O)NCc2cccs2)cc1OC	0	0	0	0	0	0
CCCc1cc(NCC2CCCO2)n2c(nc3ccccc32)c1C#N (centres undefined)	17µM	0	0	0	23µM	0
O=C(c1cc2cc([N+](=O)[O-])ccc2oc1=O)n1cccn1	0	0	4µM	0	0	0
CC(C)c1nn2c(N)c(/C=C3\C=Nc4ccccc43)c(=O)nc2s1	?	0	0	0	0	-
COc1ccc(-n2c(=O)c(-c3ccc(Cl)cc3)nc3cncnc32)cc1	-	-	-	-	-	0
COc1cc(-c2ccc3sc(-c4ccsc4)c(C#CCO)c3c2)cc(OC)c1OC	0	0	0	0	9.2µM	-
CCOC(=O)N/N=C/c1c(C)nn(-c2ccccc2Cl)c1Cl	9.53µM	?	?	?	?	12.6µM
CCn1c(SCc2ccccc2Cl)nc2ccccc21	12µM	0	0	0	?	?
